Assay results as given in PubChem BioAssay (NCATS).
Records with an inconclusive call do not appear. Calls of active or inactive are those of the source. Unless noted, calls follow the shape of the dose curve; as a rule, active = well fitted curve in the direction sought with a large enough effect; inconclusive = small, poorly fitted or top-dose-only effect, or another doubt; inactive = no such curve, though single readings can be large; an effect the other way counts as inactive or inconclusive.

How the values were obtained:
[1] = molecular target: Catechol O-methyltransferase (Homo sapiens) (UniProt P21964); test: Confirmatory Screen for Target Class Profiling of Small Molecule Inhibitors of Methyltransferases (AID 1745852; calls by dose curve; as to activity change, negative = inhibition: % is scaled to controls: 0 for no effect and ±100 for the full control effect); details: MTase-Glo luminescence, SAH detection, recombinant enzyme; measured here: COMT max response; stronger effect = lower value
[2] = molecular target: Guanidinoacetate N-methyltransferase (Homo sapiens) (UniProt Q14353); test: as above; details: MTase-Glo luminescence, SAH detection, recombinant enzyme; activity change, negative = inhibition: at 57.3 µM (top of the series) unless noted; series mostly up to 57.3 µM
[3] = molecular target: Nicotinamide N-methyltransferase (Homo sapiens) (UniProt P40261); test: as above; details: MTase-Glo luminescence, SAH detection, recombinant enzyme; measured here: NNMT max response; stronger effect = lower value
[4] = molecular target: Phenylethanolamine N-methyltransferase (Homo sapiens) (UniProt P11086); test: as above; details: MTase-Glo luminescence, SAH detection, recombinant enzyme; measured here: PNMT max response; stronger effect = lower value
[5] = NCATS anti-infectives library activity on HEK293 viability as a counter-qHTS vs the C. elegans viability qHTS (AID 1745854); details: HEK293 viability counter-screen; series mostly up to 41.8 µM
In short: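 HEK293 cells, 1500 per well, exposed 24 hr at 37C in 5% CO2 to compounds in a 1:5 titration, up to 41.7 uM final. Viability read as CellTiter-Glo luminescence after 10 min at room temperature.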

[6] = molecular target: Glutathione peroxidase 1 (Homo sapiens) (UniProt P07203); test: Primary qHTS Assay for Inhibitors of Recombinant Selenoprotein Glutathione Peroxidase 1 (GPX1) (AID 1845191); details: recombinant GPX1, GR-coupled NADPH fluorescence, 15 min; series mostly up to 48.8 µM; also: nearly all actives have a fitted effect of over 65% in size
In short: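 GR-coupled assay: compounds preincubated 30 min at room temperature with GPX1, then reaction started with CHP; final 10 nM GPX1, 1 mM GSH, 0.5 mM CHP, 0.5 mM NADPH, 100 nM GR, 0.01% BSA, pH 7.5 Tris buffer. NADPH fluorescence (340/450 nm) read at 0 and 15 min.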
Potency is read from the fitted curve at half-maximal effect.

Phenylethanolamine N-methyltransferase (Homo sapiens), sequence (P11086 whole entry, looked up): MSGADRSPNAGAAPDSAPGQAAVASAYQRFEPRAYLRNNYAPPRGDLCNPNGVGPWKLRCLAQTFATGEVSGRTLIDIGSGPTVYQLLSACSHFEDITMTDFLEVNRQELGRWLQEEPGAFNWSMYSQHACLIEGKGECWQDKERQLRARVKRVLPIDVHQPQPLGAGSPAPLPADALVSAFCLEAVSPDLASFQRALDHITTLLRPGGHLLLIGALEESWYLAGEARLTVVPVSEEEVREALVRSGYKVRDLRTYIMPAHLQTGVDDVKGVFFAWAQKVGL
Catechol O-methyltransferase (Homo sapiens), sequence (P21964 whole entry, looked up): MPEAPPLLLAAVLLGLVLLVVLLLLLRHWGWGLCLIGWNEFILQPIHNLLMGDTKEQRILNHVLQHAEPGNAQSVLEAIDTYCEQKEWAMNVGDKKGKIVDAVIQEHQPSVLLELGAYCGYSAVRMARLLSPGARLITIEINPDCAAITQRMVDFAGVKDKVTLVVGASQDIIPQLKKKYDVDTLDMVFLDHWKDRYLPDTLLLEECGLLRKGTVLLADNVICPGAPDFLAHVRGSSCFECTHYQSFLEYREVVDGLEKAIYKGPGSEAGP
Nicotinamide N-methyltransferase (Homo sapiens), sequence (P40261 whole entry, looked up): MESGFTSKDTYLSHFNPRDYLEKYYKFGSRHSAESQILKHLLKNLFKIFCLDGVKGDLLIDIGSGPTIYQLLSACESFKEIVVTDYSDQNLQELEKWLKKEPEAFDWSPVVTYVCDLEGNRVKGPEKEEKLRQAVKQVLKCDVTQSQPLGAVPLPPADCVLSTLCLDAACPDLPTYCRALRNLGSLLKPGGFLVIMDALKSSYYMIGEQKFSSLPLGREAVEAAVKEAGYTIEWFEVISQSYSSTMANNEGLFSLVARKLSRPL
Glutathione peroxidase 1 (Homo sapiens), sequence (P07203 whole entry, looked up): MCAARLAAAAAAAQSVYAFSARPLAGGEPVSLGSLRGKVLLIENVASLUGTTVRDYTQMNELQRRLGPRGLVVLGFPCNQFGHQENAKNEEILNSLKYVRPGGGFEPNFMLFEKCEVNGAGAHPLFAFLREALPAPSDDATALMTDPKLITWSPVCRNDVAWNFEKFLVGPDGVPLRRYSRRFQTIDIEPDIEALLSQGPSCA

SMILES: CC(C)c1nccn1CCCNc1nc(-c2ccncc2)nc2c1cnn2C
- activity [1]: -28.8%
- activity change, negative = inhibition [2]: -15.2%
- activity [3]: -20.9%
- activity [4]: -44.2%

SMILES: Cc1c(O)cc(O)c2c(=O)c(O)c(-c3ccc(O)c(O)c3)oc12
- activity [1]: -46.7%
- Potency [2]: 24.1 µM (active)
- activity [3]: -19.4%
- activity [4]: -17.7%

SMILES: Cc1cnccc1NCCn1ccnc1-c1cc2n(n1)CCCNC2
- activity [1]: -0.636%
- activity change, negative = inhibition [2]: 2.5%
- activity [3]: 0.35%
- activity [4]: 0.494%

SMILES: CC(C)(C)OC(=O)N[C@H]1CCCCC/C=C\[C@@H]2C[C@@]2(C(=O)NS(=O)(=O)C2CC2)NC(=O)[C@@H]2C[C@@H](OC(=O)N3Cc4cccc(F)c4C3)CN2C1=O
- Potency [5]: inactive

SMILES: CN(C)CCOCC1(C)COc2ccc(C(=O)Nc3ccc4[nH]ccc4c3)cc2N1 (stereo not drawn)
- activity [1]: 1.58%
- activity change, negative = inhibition [2]: 9.89% [at 85.7 µM]
- activity [3]: 2.73%
- activity [4]: 0.534%

SMILES: COc1ccc(-c2sc(NC(=O)C(C)(C)C)nc2C)cc1S(=O)(=O)Nc1ccc(O)cc1
- Potency [5]: inactive

SMILES: Cn1c(=O)c2ccnn2c2ccc(C(=O)NCC3CCN(Cc4ccccc4F)CC3)cc21
- activity [1]: 3.91%
- activity change, negative = inhibition [2]: 6.11%
- activity [3]: -38.8%
- activity [4]: 2.1%

SMILES: COc1cc2nc(N3CCCCC3)nc(NC3CCN(C)CC3)c2cc1OC
- activity [1]: 1.4%
- activity change, negative = inhibition [2]: 3.17%
- activity [3]: -11.7%
- activity [4]: -7.42%
- Potency [6]: 18 µM (active)

SMILES: O=[N+]([O-])c1ccc(S(=O)(=O)N2CCN(c3ccnc4cc(Cl)ccc34)CC2)c([N+](=O)[O-])c1
- Potency [5]: 10 µM (active)

SMILES: CCCC1c2cccn2CCN1C(=O)Nc1ccc(Br)cc1 (stereo not drawn)
- activity [1]: -7.6%
- activity change, negative = inhibition [2]: -4.2%
- activity [3]: -18.3%
- activity [4]: -12.2%

SMILES: O=C(CCc1nnc2n(Cc3ccccc3Cl)c(=O)c3ccccc3n12)NCCc1c[nH]c2ccccc12
- activity [1]: 4.12%
- activity change, negative = inhibition [2]: 0%
- activity [3]: -2.9%
- activity [4]: -5.42%

SMILES: COc1ccc(CC(=O)Nc2ccc3ncnc(N4CCCC4)c3c2)c(Cl)c1
- activity [1]: -2.51%
- activity change, negative = inhibition [2]: -0.581%
- activity [3]: -30.7%
- activity [4]: -8.25%

SMILES: COc1ccc(NC(=O)CCc2ccnc(N3CCCC3)c2)c(OC)c1
- activity [1]: -5.64%
- activity change, negative = inhibition [2]: -3.43%
- activity [3]: -4.13%
- activity [4]: -2.38%

SMILES: c1ccc(CCN2CCNc3cc(NCc4cccnc4)ncc3C2)cc1
- activity [1]: 2.5%
- activity change, negative = inhibition [2]: 1.95% [at 85.7 µM]
- activity [3]: -5.35%
- activity [4]: -6.38%
